Most compounds without a hit are left out; they make up all but 21% or so of the library.
Pf growth 48h – P. falciparum growth inhibition at 48 hours (one generation); actives 5.9% (n = 310,000); AID 504832; P. falciparum luciferase growth in erythrocytes, 48 h; Potency, µM (highest dose often 28.7 µM), inactives show at the top dose activity change, negative = inhibition, usual class: inhibitors; further: potency means the concentration at half of the fitted maximal effect; on the % scale 0 is the no-effect control and ±100 the full control effect
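Here the parasites carry a stable luciferase gene and grow inside erythrocytes in Albumax-based RPMI medium with compound for one erythrocytic cycle. Activity is scored as loss of luminescent signal.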
Shiga toxin inh – blocks Shiga toxin action in Vero cells; inhibition, % at 38.7 µM; Vero cells, Shiga toxin protein synthesis inhibition reporter; actives 9.2% (n = 290,000); in the data active means inhibition mostly above about 28%, no sharp cut-off; inactive means mostly below about 43%; further: 0% is about no effect
Pf growth 96h – P. falciparum growth inhibition at 96 hours | Potency, µM (top dose mostly 28.7 µM), for the others: at the highest dose activity change, negative = inhibition, usual class: inhibitors | AID 504834 | actives 6.9% (n = 320,000) | P. falciparum luciferase reporter growth, 96 h; further: potency means the concentration at half of the fitted maximal effect; on the % scale 0 is the no-effect control and ±100 the full control effect
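96 h incubation, 37 C, 5% CO2, of luciferase-reporter P. falciparum-infected RBCs (2% hematocrit, 0.05% parasitemia final) with test compounds; endpoint luminescence.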
Cycloheximide cs – affects cycloheximide protein synthesis inhibition readout, counter-screen | cell reporter, cycloheximide protein synthesis inhibition counterscreen | max response, % | actives 12% (n = 300,000) | AID 2314; in the data active means max response mostly above about 13%, no sharp cut-off; inactive means mostly below about 14%; further: read at 38.3 µM for the half of the compounds with a filed dose; 0% is about no effect
* marks the source's active call; other numbers are inactive results; [ ] = another dose, or the depositor's remark. Unless noted, the call rests on the fitted dose curve; in most records, active means well fitted inhibition curve with a large enough effect; inconclusive means small, poorly fitted or top-dose-only effect, or another doubt; inactive means no such curve, though single readings can be large or run the other way.

What do the screens show for `CC(=O)c1cccc(NC(=S)NC(=O)c2ccccc2C)c1`?
Pf growth 48h: 0%; Shiga toxin inh: -17; Pf growth 96h: 8%; Cycloheximide cs: -3

What do the screens show for `CC(=O)C1CCCN(C(=O)c2ccc3nc(Cc4cccc(Cl)c4)oc3c2)C1` (stereo not given)?
Pf growth 48h: inconclusive; Shiga toxin inh: 17; Pf growth 96h: -16%; Cycloheximide cs: 13*

How did COC(=O)c1cn(NC(=O)/C=C/c2cc(OC)ccc2OC)c(=O)c2ccccc12 do in these assays?
Pf growth 48h: inconclusive; Shiga toxin inh: -15; Pf growth 96h: 14%; Cycloheximide cs: -4

What do the screens show for `CCOc1ccc(-c2nc(CSc3nnc(N)s3)cs2)cc1`?
Pf growth 48h: 58%; Shiga toxin inh: 117*; Cycloheximide cs: 31*

How did COc1ccc(Cl)cc1NC(=S)N1CCCC1 do in these assays?
Pf growth 48h: -1%; Shiga toxin inh: -22; Pf growth 96h: inconclusive; Cycloheximide cs: 11

Results for O=C(COc1ccc2c3c(c(=O)oc2c1)CCCC3)NCc1ccccn1 ?
Pf growth 48h: 12%; Shiga toxin inh: -2; Pf growth 96h: inconclusive; Cycloheximide cs: -9

How did COc1cc(C(=S)N2CCOCC2)cc(OC)c1OC(=O)c1ccc(C)cc1 do in these assays?
Pf growth 48h: inconclusive; Shiga toxin inh: -12; Pf growth 96h: -25%; Cycloheximide cs: -1

How did COc1ccccc1CNC(=O)C1CCN(S(=O)(=O)c2ccc3c(c2)NC(=O)CO3)CC1 do in these assays?
Pf growth 48h: -12%; Shiga toxin inh: -2; Pf growth 96h: 10µM*; Cycloheximide cs: -1

Results for COCCn1c(SCC(=O)c2cccc(OC)c2)nnc1-c1ccco1 ?
Pf growth 48h: 13%; Shiga toxin inh: 39; Pf growth 96h: 13µM*; Cycloheximide cs: -1

How did COc1ccc(C/C(N)=N/OC(=O)c2cccc([N+](=O)[O-])c2)cc1 do in these assays?
Pf growth 48h: inconclusive; Shiga toxin inh: -10; Pf growth 96h: -4%; Cycloheximide cs: 6

How did CCCN1C(=O)/C(=C\C=C2/Sc3ccccc3N2CC)SC1=S do in these assays?
Pf growth 48h: 22%; Shiga toxin inh: -12; Pf growth 96h: 49%; Cycloheximide cs: -3

How did Cc1nn(C)cc1S(=O)(=O)Nc1ccc2c(c1)OCCO2 do in these assays?
Pf growth 48h: 44%; Shiga toxin inh: 69*; Pf growth 96h: inconclusive; Cycloheximide cs: 72*

What do the screens show for `O=C(c1ccccc1)N1CCc2ccccc21`?
Pf growth 48h: 11%; Shiga toxin inh: 20; Cycloheximide cs: 19

How did O=C1NC(=O)C(=Cc2ccc(SC3CCCCC3)o2)C(=O)N1 do in these assays?
Pf growth 48h: 23%; Shiga toxin inh: 51*; Pf growth 96h: -38%[5.75 µM]; Cycloheximide cs: 12

Results for Cc1nc(-c2ccc(S(=O)(=O)N3CCCN(CCc4ccccc4)CC3)s2)cs1 ?
Pf growth 48h: inconclusive; Shiga toxin inh: 9; Pf growth 96h: 4.1µM*; Cycloheximide cs: -1

How did O=C(NCCc1ccccc1)c1ccccc1F do in these assays?
Pf growth 48h: 165%; Shiga toxin inh: 109*; Pf growth 96h: -1%; Cycloheximide cs: 35*

Results for CNCCCOc1cccc(Oc2ccccc2)c1 ?
Pf growth 48h: inconclusive; Shiga toxin inh: 100*; Pf growth 96h: 19%; Cycloheximide cs: 34*

How did CCCN1C(=O)/C(=C/c2c(NCCCOCC)nc3c(C)cccn3c2=O)SC1=S do in these assays?
Pf growth 48h: inconclusive; Shiga toxin inh: 4; Pf growth 96h: 0%; Cycloheximide cs: 10

Results for COc1ccc(N2CCN(C3CCCN(C(=O)CCN4CCCCO4)C3)CC2)cc1 (stereo not given) ?
Pf growth 48h: 0%; Shiga toxin inh: -4; Pf growth 96h: 3%; Cycloheximide cs: -2

Results for Cc1cc2ncn(-c3ncccc3[N+](=O)[O-])c2cc1C ?
Pf growth 48h: 0%; Shiga toxin inh: -1; Pf growth 96h: 4%; Cycloheximide cs: 10

What do the screens show for `N#C/C(=C\c1ccc(N2CCOCC2)o1)C(=O)NCCc1ccccc1`?
Pf growth 48h: inconclusive; Shiga toxin inh: 16; Pf growth 96h: inactive; Cycloheximide cs: 18

What do the screens show for `CN(CC(=O)NCCc1ccc(S(N)(=O)=O)cc1)S(=O)(=O)/C=C/c1ccccc1`?
Pf growth 48h: -1%; Shiga toxin inh: 3; Pf growth 96h: 16%; Cycloheximide cs: -2

Results for CCN1CCN(c2cc(C)c3cc(NC(=O)c4ccc(Br)o4)ccc3n2)CC1 ?
Pf growth 48h: 2.3µM*; Shiga toxin inh: 102; Pf growth 96h: 25%; Cycloheximide cs: 15*

How did O=C(Nc1ccccc1)O/N=C/c1ccc(F)cc1 do in these assays?
Pf growth 48h: 138%; Shiga toxin inh: 54*; Pf growth 96h: 34%; Cycloheximide cs: 27*

Results for COCCCn1c(SCc2ccccc2)nc2cc(OC)c(OC)cc2c1=N ?
Pf growth 48h: 13µM*; Shiga toxin inh: -3; Pf growth 96h: inconclusive; Cycloheximide cs: -4

What do the screens show for `Cc1nc(-c2ccc(S(=O)(=O)N3CCN(C4c5ccccc5-c5ccccc54)CC3)s2)cs1`?
Pf growth 48h: inconclusive; Shiga toxin inh: 94*; Pf growth 96h: inconclusive; Cycloheximide cs: 30*

What do the screens show for `Cc1noc(NS(=O)(=O)c2ccc(NC(=O)c3nn(-c4ccccc4)ccc3=O)cc2)c1C`?
Pf growth 48h: 5%; Shiga toxin inh: -4; Pf growth 96h: inconclusive; Cycloheximide cs: -2

How did COC(=O)C1=C(C)Nc2ncnn2C1c1ccc(C)o1 (stereo not given) do in these assays?
Pf growth 48h: -13%; Shiga toxin inh: 9; Pf growth 96h: 10µM*; Cycloheximide cs: -4

Results for CCc1cc2c(SCC(=O)Nc3cc(C)on3)ncnc2s1 ?
Pf growth 48h: -9%; Shiga toxin inh: -1; Pf growth 96h: -27%; Cycloheximide cs: -4

How did O=C(c1sc2ccccc2c1Cl)N1CCN(c2ncccn2)CC1 do in these assays?
Pf growth 48h: 23%; Shiga toxin inh: -6; Pf growth 96h: 5%; Cycloheximide cs: -3

Results for Cc1[nH]nc(SCC(=O)N2CCCCCC2)c1[N+](=O)[O-] ?
Pf growth 48h: -15%; Shiga toxin inh: 29; Pf growth 96h: 24%; Cycloheximide cs: 11

What do the screens show for `O=C(CNS(=O)(=O)c1ccc(Br)cc1)NCc1ccncc1`?
Pf growth 48h: 8%; Shiga toxin inh: -9; Pf growth 96h: inconclusive; Cycloheximide cs: -7

How did CCc1sc(C(=O)Nc2ccsc2C(=O)OC)cc1Br do in these assays?
Pf growth 48h: 13%; Shiga toxin inh: 53; Pf growth 96h: 9%; Cycloheximide cs: -7

How did O=C(COc1ccc(Br)cc1Br)NC1CCCC1 do in these assays?
Pf growth 48h: 147%; Shiga toxin inh: 109*; Pf growth 96h: 36%; Cycloheximide cs: 43*

How did Cc1nn(-c2ccccc2)c(N2CCCC2)c1/C=N/NC(=S)Nc1ccccc1C(F)(F)F do in these assays?
Pf growth 48h: inconclusive; Shiga toxin inh: 7; Pf growth 96h: 4.7µM*; Cycloheximide cs: -3

Results for CC1(C)C(c2ccco2)=[N+]([O-])C2(CCCCC2=O)N1O (stereo not given) ?
Pf growth 48h: -15%; Shiga toxin inh: 10; Pf growth 96h: -5%; Cycloheximide cs: 1

Results for O=c1c2ccccc2nc(SCc2ccccc2Cl)n1Cc1ccccc1 ?
Pf growth 48h: inconclusive; Shiga toxin inh: -3; Pf growth 96h: inconclusive; Cycloheximide cs: -2

From PubChem BioAssay
